IL1B secr inh: qHTS for Inhibitors of Inflammasome Signaling: IL-1-beta AlphaLISA Primary Screen. activity change, % at 57.5 µM. AID 743279, 2014. 360,000 compounds, 4.7% hits. THP-1 LPS/ATP IL-1B secretion, AlphaLISA, 16 h; active compounds read low; in the data active = activity change below about -50%; inconclusive = mostly about -30% to -49%
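Secreted IL-1B measured by AlphaLISA bead assay after 16 h compound exposure of THP-1 cells; compounds (final up to 57.5 uM) added 1 h before LPS (250 ng/mL) and ATP (1.25 mM) stimulation; lower signal means less secretion.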
HT1080 IDH1KD tx: qHTS for induction of synthetic lethality in tumor cells producing 2HG: qHTS for the HT-1080-IDH1KD cell line | HT-1080 IDH1 knockdown viability, ATP luminescence, 48 h | Potency, µM (titrated, usually from 46.1 µM), hits mostly cytotoxic | 360,000 compounds, 2% hits | AID 686971, 2013
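Luminescent ATP read-out (CellTiter-Glo, 10 min at room temperature) after 48 h compound exposure at 37 °C gave viability of IDH1-knockdown HT-1080 cells. Activity was normalised to DMSO and cell-free wells, then fitted as concentration-response curves.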
ELG1 repair inh: qHTS screen for small molecules that inhibit ELG1-dependent DNA repair in human embryonic kidney (HEK293T) cells expressing luciferase-tagged ELG1. HEK293T ELG1-luciferase reporter, luminescence, 16 h; DNA damage induced by 5-fluorouridine. AID 504467, 2011. Potency, µM (titrated, usually from 46.1 µM), usual class: inhibitors. 330,000 compounds, 2.3% hits; also: nearly all actives have a fitted effect of over 55% in size
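Cells (2,000 per well) received 5-fluorouridine plus test compound or DMSO and were incubated 16 hr at 37 °C, 5% CO2. Luciferase activity was read by luminescence 30 min after ONE-Glo addition; signal suppression marked inhibition of damage-induced ELG1 function.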
HT1080-NT tox: qHTS for induction of synthetic lethality in tumor cells producing 2HG: qHTS for the HT-1080-NT fibrosarcoma cell line; HT-1080-NT fibrosarcoma viability, CellTiter-Glo ATP luminescence, 48 h; Potency, µM (titrated, usually from 46.1 µM), usual class: cytotoxic; 360,000 compounds, 1.6% hits; AID 686970, 2013;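 also: NT is the 2HG producing partner of a matched IDH1 knockdown line; nearly all actives have a fitted effect of over 55% in size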
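Read-out is CellTiter-Glo luminescence after 10 minutes at room temperature, following 48 hours' compound treatment of HT-1080-NT cells (750 cells/well, RPMI, 5% FBS, 37 degrees C).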
TDP1 cell CPT: qHTS for Inhibitors of human tyrosyl-DNA phosphodiesterase 1 (TDP1): qHTS in cells in presence of CPT; chicken DT40 Tdp1-/-;hTDP1 cells + 20 nM CPT, ATP luminescence, 48 h; Potency, µM (top dose mostly 46.2 µM), hits mostly inhibitors; 420,000 compounds, 12% hits; AID 686979, 2013; also: nearly all actives have a fitted effect of over 55% in size
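Chicken DT40 Tdp1-/- cells stably complemented with human TDP1 were seeded at 400 cells/well in medium containing 20 nM camptothecin, exposed to pin-transferred compounds, and grown at 37 °C for at least 48 hr. Viability was read as ATP luminescence.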
DT40 TDP1 no CPT: qHTS for Inhibitors of human tyrosyl-DNA phosphodiesterase 1 (TDP1): qHTS in cells in absence of CPT; 420,000 compounds, 15% hits; Potency, µM (highest dose often 46.2 µM), hits mostly inhibitors; DT40 Tdp1-/- hTDP1 cells, no CPT, ATP luminescence, 48 h; also: nearly all actives have a fitted effect of over 55% in size
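Cells were dispensed at 400 per well, compounds added by pin tool, plates incubated ≥48 hr at 37 °C, then CellTiter-Glo added for 30 min at room temperature before luminescence reading. Line: DT40 Tdp1-/- complemented with hTDP1; camptothecin omitted.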
A number is an active result; n = inactive; u = inconclusive; x = no result given; [ ] = another dose, or the depositor's remark. Hits are enriched below; roughly 19% of the tested compounds scored in any of these assays. Unless noted, calls follow the shape of the dose curve; as a rule, active = well fitted curve in the direction sought with a large enough effect; inconclusive = small, poorly fitted or top-dose-only effect, or another doubt; inactive = no such curve, though single readings can be large; an effect the other way counts as inactive or inconclusive.

SMILES | IL1B secr inh | HT1080 IDH1KD tx | ELG1 repair inh | HT1080-NT tox | TDP1 cell CPT | DT40 TDP1 no CPT
CN(C)CCCNc1nc2cc(-c3cccc(Cl)c3)sc2c(=O)n1C | n | 16µM | x | u | u | u
OC(COc1ccc(Cl)cc1)CN1C2=NCCCN2c2ccccc21 (stereo not drawn) | n | u | n | u | 21µM | 21µM
CCOC(=O)C1CCN(C(=O)COc2ccc3c(c2)OCO3)CC1 | n | n | n | n | n | n
Cc1ccc(C)c(OCCn2cc(/C=C(/C#N)C(=O)NCC3CCCO3)c3ccccc32)c1 (stereo not drawn) | n | n | 15µM | n | 16µM | u
Cc1cc(C)cc(N2CCn3c2nc2c3c(=O)n(CCCc3ccccc3)c(=O)n2C)c1 | x | x | x | x | n | n
O=[N+]([O-])c1ccc2c(c1)C=C/C2=C/c1ccccc1 | x | x | x | x | 12.6µM | 17.8µM
Cc1cccnc1C1=NOC(Cc2ccccc2)C(=O)N1CCOc1ccc(F)cc1 (stereo not drawn) | n | n | x | n | 16µM | 23µM
COC(=O)c1cc2occc2n1Cc1nc(-c2ccc(Cl)cc2)oc1C | n | n | n | n | u | u
Cc1cccc(/C=C(\c2nc3ccccc3[nH]2)S(=O)(=O)c2ccccc2)c1 | -110 | 9.2µM | 12µM | 9.2µM | 4.1µM | 2.6µM
Cc1nc2cnc(N(C)C)nc2n(Cc2cccs2)c1=O | x | x | x | x | n | n
Cn1c(=O)oc2cc(S(=O)(=O)NC(Cc3ccccc3)C(=O)Nc3ccc(F)cc3)ccc21 (stereo not drawn) | x | x | x | x | n | n
Cc1cc(Nc2ccccc2Cl)n2nc(-c3ccco3)nc2n1 | x | x | x | x | u | 26µM
COc1ccc(N2Cc3cccc(C(=O)Nc4ccc(Cl)cc4)c3C2=O)cc1 | x | x | x | x | 8.2µM | 21µM
O=[N+]([O-])c1ccc(Cl)c(CN2CCN(c3ncc(Cc4ccccc4)cn3)CC2)c1 | n | n | x | n | 23µM | 16µM
O=S(=O)(c1cccc2c(S(=O)(=O)N3CCCC3)cccc12)N1CCCC1 | n | n | u | n | u | 16.4µM
Cc1cn(CC(=O)c2ccccc2)c2ccccc12 | n | n | n | n | n | n
Cc1ccc(C2(C)CC(C)(C)N(C(=O)CSc3nnc(C)s3)c3ccccc32)cc1 (stereo not drawn) | -85 | u | n | u | 21µM | 16µM
O=C(NCCC1=CCCCC1)c1c(O)nc2sccn2c1=O | n | n | u | n | u | u
Cc1nnsc1C(=O)N/N=C/c1c(F)cccc1Cl | n | n | n | n | n | n
C[C@@H]1COC(=O)[C@H](CC(=O)OC(C)(C)C)C/C=C\C[C@H](CC(=O)N(CCO)Cc2ccccc2)C(=O)N1 | n | n | n | n | n | n
Cc1ccc(Nc2nc(N/N=C\c3ccc4c(c3)OCO4)nc(N3CCOCC3)n2)cc1 | n | 26µM | u | u | 8.2µM | 9.2µM
CC(C)NC(=O)N1CC2(CCN(C(=O)c3cccn3C)CC2)C1 | x | x | x | x | n | n
CN(C(=O)c1cccc(NC(=O)Cc2cccc(NC(=O)C3CCCN(C(=O)C4CCCCC4)C3)c2)c1)C1CCC1 (stereo not drawn) | n | n | x | n | n | n
Cc1ccc(-n2cc(CNC(C)Cn3cncn3)c(-c3ccc(F)cc3)n2)cc1 (stereo not drawn) | u | n | u | n | u | u
Cc1noc(C)c1S(=O)(=O)NC(=O)C1(C)CCN1C(=O)c1ccccc1CCc1ccccc1 (stereo not drawn) | n | u | x | n | u | u
SMILES | IL1B secr inh | HT1080 IDH1KD tx | ELG1 repair inh | HT1080-NT tox | TDP1 cell CPT | DT40 TDP1 no CPT
COc1ccc(N2CCN(C(CNC(=O)C(=O)NCCCn3ccnc3)c3cccnc3)CC2)cc1 (stereo not drawn) | n | n | n | n | n | n
O=C(Cn1cc(S(=O)(=O)Cc2ccc([N+](=O)[O-])cc2)c2ccccc21)N1CCOCC1 | n | n | n | n | n | n
Cc1ccccc1NC(=S)NC(NC(=O)c1ccco1)C(Cl)(Cl)Cl (stereo not drawn) | u | n | n | n | n | n
CC(=O)OCON[N+]([O-])=NC(C)C | x | x | x | x | 11µM | u
O=C1CC2(CCN(C(=O)c3ccc(Br)cc3)CC2)Oc2ccccc21 | -51 | n | n | n | u | 18µM
CCNC(=S)N(CCc1cccc(C)c1)Cc1cc2cc(OC)c(OC)cc2[nH]c1=O | x | n | 8.2µM | n | u | u
CCOC(=O)c1[nH]c(C)c(CCC(=O)NC(C)c2ccccc2)c1C (stereo not drawn) | x | x | x | x | n | n
CNc1nc2c(N)ncnc2n1[C@H]1O[C@@H](CO)[C@H](O)[C@@H]1O | n | n | u | n | u | u
O=C(Nc1nc2ccccc2[nH]1)c1cc(F)cc(F)c1 | n | u | u | u | n | u
CCOc1ccc(C2CC(c3cccc(C)c3)n3ncnc3N2)cc1 (stereo not drawn) | n | n | n | n | 13µM | 23µM
COC(=O)Cc1ccc(N(Cc2ccccc2F)S(=O)(=O)c2ccc(Cl)cc2)cc1 | n | n | n | n | u | 14.6µM
COc1cccc(Oc2nnnn2-c2ccccc2)c1 | n | n | u | n | n | n
Cc1cccc(NC(=O)N(Cc2cc3cc(C)ccc3[nH]c2=O)CC2COCCO2)c1 (stereo not drawn) | -73 | n | 12µM | n | u | 23µM
COc1cc(C(=O)n2nc(C)c(Sc3ccc(Cl)cc3)c2C)cc(OC)c1OC | x | x | x | x | n | n
O=C(CNC(=O)c1ccc(Cl)cc1Cl)OCCCn1c(=O)[nH]c2ccccc21 | n | n | n | n | n | n
COCCOc1cc(Nc2nnc(C(F)(F)F)s2)c(Cl)cc1Cl | n | u | 6.5µM | n | n | n
CN(C)S(=O)(=O)c1ccc(N2CCCC2)c(C(=O)Nc2nccs2)c1 | n | n | n | n | n | n
Cc1cc2c(SCC(=O)NC3CCCCC3)ncnc2s1 | n | n | n | n | n | u
CCOC(=O)c1cc2c(=O)n3ccccc3nc2n(CC2CCCO2)c1=NC(=O)c1ccccc1OCC (stereo not drawn) | x | x | x | x | 16µM | 15µM
CCc1ccc(OCC(=O)NC(NC(=S)Nc2ccc(C)cc2C)C(Cl)(Cl)Cl)cc1 (stereo not drawn) | n | u | n | u | u | 23µM
